Drawing on PubChem BioAssay (EPA / NIEHS), this text covers AC50 and outcome for three molecules.

Holding throughout (details): mRNA level, 48 h; actives raise or lower the signal
Read-out in experiment [1]: DNA damage-inducible transcript 3 (DDIT3), DDIT3 (gene 1649)
Description: LTEA_HepaRG_DDIT3: Life Technologies and Expression Analysis (LTEA) Assay for DNA damage-inducible transcript 3 (DDIT3) using HepaRG (AID 2283488). Put shortly: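 qRT-PCR readout (Fluidigm TaqMan), housekeeping-normalized to ACTB, GAPDH, POLR2A. HepaRG cells, 48 h exposure, 8-point half-log series from 100 uM in 0.5% DMSO, duplicates. Gain or loss of signal fitted against DMSO baseline.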

Read-out in experiment [2]: Pro-epidermal growth factor (Homo sapiens) (UniProt P01133)
Description: LTEA_HepaRG_EGF: Life Technologies and Expression Analysis (LTEA) Assay for Epidermal growth factor (EGF) using HepaRG (AID 2283489). The method, boiled down: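 HepaRG cells (~100,000/well, 48 h pre-culture) exposed in duplicate for 48 h in serum-free induction medium to 8 half-log concentrations up to 100 uM in 0.5% DMSO. EGF mRNA by qRT-PCR, normalized to ACTB/GAPDH/POLR2A; bidirectional fit versus DMSO.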

Read-out in experiment [3]: Early growth response protein 1 (EGR1) transcription factor, EGR1 (gene 1958)
The experiment is described as follows: LTEA_HepaRG_EGR1: Life Technologies and Expression Analysis (LTEA) Assay for Early growth response protein 1 (EGR1) transcription factor using HepaRG (AID 2283490). The method, boiled down: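 EGR1 transcript levels quantified by qRT-PCR (Fluidigm arrays) against three housekeeping genes after 48 h chemical exposure of HepaRG cells. Eight-point half-log series topping at 100 uM, 0.5% DMSO vehicle, analyzed for gain or loss.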

Read-out in experiment [4]: Ezrin (EZR), EZR (gene 7430)
The experiment is described as follows: LTEA_HepaRG_EZR: Life Technologies and Expression Analysis (LTEA) Assay for Ezrin (EZR) using HepaRG (AID 2283491). The method, boiled down:
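Gain or loss of EZR mRNA is scored relative to 0.5% DMSO in human HepaRG cultures treated 48 h with test chemicals in duplicate, eight half-log concentrations from 100 uM.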

Read-out in experiment [5]: Cytochrome P450 3A7 (Homo sapiens) (UniProt P24462)
Description: LTEA_HepaRG_CYP3A7: Life Technologies and Expression Analysis (LTEA) Assay for CYP3A7 using HepaRG (AID 2283492). Put shortly:
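Differentiated HepaRG cells in serum-free induction medium exposed 48 h in duplicate to 8-point half-log series from 100 uM top in 0.5% DMSO. CYP3A7 mRNA by qRT-PCR, normalized to ACTB/GAPDH/POLR2A, bidirectional fit versus DMSO.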

Read-out in experiment [6]: CYP3A5 (gene 1577)
The experiment is described as follows: LTEA_HepaRG_CYP3A5: Life Technologies and Expression Analysis (LTEA) Assay for CYP3A5 using HepaRG (AID 2283493). Put shortly: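 qRT-PCR read-out: CYP3A5 transcript in HepaRG lysates, housekeeping-normalized (ACTB/GAPDH/POLR2A), fitted bidirectionally against 0.5% DMSO baseline. Exposure 48 h, eight half-log concentrations up to 100 uM, duplicates.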

Read-out in experiment [7]: Fatty Acid-Binding Protein 1 (FABP1), FABP1 (gene 2168)
The experiment is described as follows: LTEA_HepaRG_FABP1: Life Technologies and Expression Analysis (LTEA) Assay for Fatty Acid-Binding Protein 1 (FABP1) using HepaRG (AID 2283494). Put shortly: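 FABP1 expression by TaqMan qRT-PCR, normalised to three housekeeping genes, in HepaRG cells after 48 h chemical treatment. Eight-point half-log series topping at 100 uM in 0.5% DMSO, duplicates; gain or loss fitted relative to vehicle.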

Read-out in experiment [8]: Cytochrome P450 4A22 (Homo sapiens) (UniProt Q5TCH4)
Description: LTEA_HepaRG_CYP4A22: Life Technologies and Expression Analysis (LTEA) Assay for Cytochrome P450 4A22 (CYP4A22) using HepaRG (AID 2283495). The method, boiled down:
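Differentiated HepaRG cells in serum-free induction medium exposed 48 h in duplicate to eight half-log concentrations up to 100 uM in 0.5% DMSO. CYP4A22 mRNA quantified by TaqMan qRT-PCR, normalized to ACTB, GAPDH and POLR2A; bidirectional fit versus DMSO.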

Read-out in experiment [9]: Cytochrome P450 7A1 (Homo sapiens) (UniProt P22680)
Description: LTEA_HepaRG_CYP7A1: Life Technologies and Expression Analysis (LTEA) Assay for Cytochrome P450 7A1 (CYP7A1) using HepaRG (AID 2283496). The method, boiled down: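 Using 0.5% DMSO as vehicle and baseline, chemicals were tested in duplicate over an 8-point range from 100 uM on HepaRG cells for 48 h; qRT-PCR signals were normalised to ACTB, GAPDH and POLR2A.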

Read-out in experiment [10]: Glutathione S-Transferase (GSTA2), GSTA2 (gene 2939)
Description: LTEA_HepaRG_GSTA2: Life Technologies and Expression Analysis (LTEA) Assay for Glutathione S-Transferase (GSTA2) using HepaRG (AID 2283497). The method, boiled down:
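GSTA2 transcript levels came from Fluidigm TaqMan qRT-PCR normalized to three housekeeping genes, fitted in both directions against DMSO. HepaRG cultures received chemicals for 48 h in serum-free induction medium (0.5% DMSO), 8 half-log concentrations up to 100 uM, duplicate.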

Read-out in experiment [11]: Glutamate-cysteine ligase catalytic (GCLC), GCLC (gene 2729)
The experiment is described as follows: LTEA_HepaRG_GCLC: Life Technologies and Expression Analysis (LTEA) Assay for Glutamate-cysteine ligase catalytic (GCLC) using HepaRG (AID 2283498). The method, boiled down: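 Expression by TaqMan qRT-PCR, normalized to three housekeeping genes (ACTB, GAPDH, POLR2A), with up- or down-regulation fitted against DMSO. HepaRG cells dosed in duplicate for 48 h with 8 half-log concentrations up to 100 uM, vehicle 0.5% DMSO.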

Read-out in experiment [12]: growth arrest and DNA damage 45 (GADD45G), GADD45G (gene 10912)
The experiment is described as follows: LTEA_HepaRG_GADD45G: Life Technologies and Expression Analysis (LTEA) Assay for growth arrest and DNA damage 45 (GADD45G) using HepaRG (AID 2283499). The method, boiled down: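 Differentiated human HepaRG cells, 48 h post-plating, exposed 48 h in serum-free induction medium to 8 half-log concentrations (top 100 uM, 0.5% DMSO) in duplicate. GADD45G mRNA measured by Fluidigm TaqMan qRT-PCR, normalized to ACTB, GAPDH, POLR2A; bidirectional fit versus DMSO.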

Read-out in experiment [13]: Glutamate-cysteine ligase regulatory (GCLM), GCLM (gene 2730)
The experiment is described as follows: LTEA_HepaRG_GCLM: Life Technologies and Expression Analysis (LTEA) Assay for Glutamate-cysteine ligase regulatory (GCLM) using HepaRG (AID 2283500). Put shortly:
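HepaRG, 48 h dosing, 100 uM top, half-log x8, 0.5% DMSO vehicle. Readout: GCLM mRNA by TaqMan qRT-PCR, housekeeping-normalized (ACTB/GAPDH/POLR2A). Curves fit bidirectionally vs DMSO baseline.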

Read-out in experiment [14]: Glutathione S-transferase M3 (GSTM3), GSTM3 (gene 2947)
Description: LTEA_HepaRG_GSTM3: Life Technologies and Expression Analysis (LTEA) Assay for Glutathione S-transferase M3 (GSTM3) using HepaRG (AID 2283501). Put shortly: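 Differentiated human HepaRG cells were exposed in duplicate for 48 h in serum-free induction medium, 8 points from 100 uM top in half-log steps, 0.5% DMSO. GSTM3 mRNA was measured by TaqMan qRT-PCR, normalized to ACTB, GAPDH and POLR2A; bidirectional fit versus DMSO.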

Read-out in experiment [15]: Heat shock 70 kDa protein 1 (HSPA1A), gene 3303
The experiment is described as follows: LTEA_HepaRG_HSPA1A: Life Technologies and Expression Analysis (LTEA) Assay for Heat shock 70 kDa protein 1 (HSPA1A) using HepaRG (AID 2283502). The method, boiled down:
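HepaRG, 48 h exposure, 8-pt half-log CRC from 100 uM in 0.5% DMSO, duplicates. Readout: TaqMan qRT-PCR of HSPA1A mRNA, housekeeping-normalized (ACTB/GAPDH/POLR2A). Bidirectional fit vs 0.5% DMSO baseline.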

Read-out in experiment [16]: Hypoxia-inducible factor 1-alpha (Homo sapiens) (UniProt Q16665)
The experiment is described as follows: LTEA_HepaRG_HIF1A: Life Technologies and Expression Analysis (LTEA) Assay for Hypoxia-inducible factor 1 (HIF1A) Trancription factor using HepaRG (AID 2283503). The method, boiled down: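 Gain- or loss-of-signal HIF1A mRNA changes are fitted against a DMSO baseline. HepaRG cultures receive eight concentrations, highest 100 uM, for 48 h in serum-free induction medium with 0.5% DMSO.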

Read-out in experiment [17]: 3-Hydroxy-3-Methylglutaryl-CoA Synthase 2 (HMGCS2), HMGCS2 (gene 3158)
The experiment is described as follows: LTEA_HepaRG_HMGCS2: Life Technologies and Expression Analysis (LTEA) Assay for 3-Hydroxy-3-Methylglutaryl-CoA Synthase 2 (HMGCS2) using HepaRG (AID 2283504). Put shortly: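 Human HepaRG cells in serum-free induction medium were exposed in duplicate for 48 h to 8-point half-log series from 100 uM top in 0.5% DMSO. HMGCS2 mRNA measured by TaqMan qRT-PCR, normalised to ACTB, GAPDH, POLR2A; bidirectional fit versus DMSO.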

Read-out in experiment [18]: HGF (gene 3082)
The experiment is described as follows: LTEA_HepaRG_HGF: Life Technologies and Expression Analysis (LTEA) Assay for Hepatocyte Growth Facto (HGF) using HepaRG (AID 2283505). Put shortly:
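Differentiated HepaRG cells in serum-free induction medium exposed 48 h in duplicate, 8 half-log concentrations from 100 uM in 0.5% DMSO. HGF mRNA by qRT-PCR, normalised to ACTB, GAPDH, POLR2A; bidirectional fitting.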

Read-out in experiment [19]: Insulin Like Growth Factor 1 (IGF1), IGF1 (gene 3479)
Description: LTEA_HepaRG_IGF1: Life Technologies and Expression Analysis (LTEA) Assay for Insulin Like Growth Factor 1 (IGF1) using HepaRG (AID 2283506). The method, boiled down: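 qRT-PCR readout of IGF1 mRNA, normalized to three housekeeping genes, after 48 h chemical exposure of HepaRG cells. Concentrations: 8-point half-log series, top 100 uM, 0.5% DMSO vehicle. Gain or loss fitted against DMSO baseline.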

Read-out in experiment [20]: Intercellular Adhesion Molecule 1 (ICAM1), ICAM1 (gene 3383)
The experiment is described as follows: LTEA_HepaRG_ICAM1: Life Technologies and Expression Analysis (LTEA) Assay for Intercellular Adhesion Molecule 1 (ICAM1) using HepaRG (AID 2283507). Put shortly:
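Differentiated human HepaRG cells in serum-free induction medium exposed 48 h in duplicate to 8 half-log concentrations (top 100 uM, 0.5% DMSO). ICAM1 mRNA quantified by TaqMan qRT-PCR, normalized to ACTB, GAPDH and POLR2A; bidirectional fitting versus DMSO.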

Structures are written as SMILES. Active and inactive are the calls of the source. The calls were made as follows: active = hit-call score of the fitted dose curve at least 0.9, where 1 is the maximum; inactive = score below 0.9.

Chain of Hypoxia-inducible factor 1-alpha (Homo sapiens) (Q16665 whole entry, looked up): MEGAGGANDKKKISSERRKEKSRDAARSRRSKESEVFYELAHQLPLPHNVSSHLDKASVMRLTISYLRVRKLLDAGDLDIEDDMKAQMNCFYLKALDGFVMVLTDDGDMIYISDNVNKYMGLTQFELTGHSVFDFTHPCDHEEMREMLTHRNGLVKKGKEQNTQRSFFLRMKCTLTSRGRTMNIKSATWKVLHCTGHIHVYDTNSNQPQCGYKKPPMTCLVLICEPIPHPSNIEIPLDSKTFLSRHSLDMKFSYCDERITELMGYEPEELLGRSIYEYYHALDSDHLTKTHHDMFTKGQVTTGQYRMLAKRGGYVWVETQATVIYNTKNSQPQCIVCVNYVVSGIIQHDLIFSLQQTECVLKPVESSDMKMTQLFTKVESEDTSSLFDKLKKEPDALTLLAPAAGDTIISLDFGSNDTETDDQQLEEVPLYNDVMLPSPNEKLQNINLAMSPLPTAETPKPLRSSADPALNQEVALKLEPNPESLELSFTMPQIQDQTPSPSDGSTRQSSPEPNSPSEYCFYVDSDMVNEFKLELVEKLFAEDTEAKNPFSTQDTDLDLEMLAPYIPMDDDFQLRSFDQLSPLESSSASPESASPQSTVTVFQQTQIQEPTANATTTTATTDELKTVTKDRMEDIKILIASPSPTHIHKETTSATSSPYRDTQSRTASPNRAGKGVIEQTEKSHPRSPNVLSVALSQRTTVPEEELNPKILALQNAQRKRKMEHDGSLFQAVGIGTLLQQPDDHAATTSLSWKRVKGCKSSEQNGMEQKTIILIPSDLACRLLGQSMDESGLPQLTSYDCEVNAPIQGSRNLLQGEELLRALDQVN
Chain of Cytochrome P450 3A7 (Homo sapiens) (P24462 whole entry, looked up): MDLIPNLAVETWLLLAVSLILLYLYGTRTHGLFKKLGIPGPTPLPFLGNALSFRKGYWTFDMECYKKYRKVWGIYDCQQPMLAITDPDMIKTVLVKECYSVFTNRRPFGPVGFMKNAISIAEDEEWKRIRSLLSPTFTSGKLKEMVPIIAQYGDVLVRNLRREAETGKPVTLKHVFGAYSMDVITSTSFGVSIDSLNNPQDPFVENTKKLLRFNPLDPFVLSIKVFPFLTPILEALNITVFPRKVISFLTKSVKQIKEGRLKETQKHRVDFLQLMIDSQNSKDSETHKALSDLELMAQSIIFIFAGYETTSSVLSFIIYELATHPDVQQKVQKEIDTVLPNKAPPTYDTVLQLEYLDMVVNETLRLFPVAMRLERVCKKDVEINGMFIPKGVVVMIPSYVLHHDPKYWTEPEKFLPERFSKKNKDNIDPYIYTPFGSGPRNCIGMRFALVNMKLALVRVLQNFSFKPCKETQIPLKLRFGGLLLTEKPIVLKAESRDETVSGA

For the molecule `CC(C1CC1)C(O)(Cn1cncn1)c1ccc(Cl)cc1` (centres undefined), the AC50 in experiment [1] was 72.3 µM (active); in [5] it was 2.25 µM (active); in [7], 12.5 µM (active); in experiment [8], 44.9 µM (active); in experiment [9], 18.8 µM (active); in [10], 76.7 µM (active). Moreover, the AC50 in experiment [17] was 83.6 µM (active); in [19] it was 37 µM (active). The molecule was called inactive in [2], in experiment [3], in experiment [4], in experiment [6], in experiment [11] and in experiment [12]. Moreover, the molecule was classed as inactive in experiment [13], in experiment [14], in experiment [15], in [16], in [18] and in experiment [20].
With `CCOP(=S)(OCC)SCCSCC`, the outcome in [1], in experiment [2], in experiment [3], in experiment [4], in experiment [6] and in [7] was inactive. The molecule was called inactive in [8], in [9], in experiment [10], in [11], in experiment [12] and in [13]. Moreover, the outcome in experiment [15], in experiment [16], in [17], in experiment [18] and in experiment [20] was inactive.
Take `CCNc1nc(Cl)nc(NC(C)(C)C#N)n1`: the molecule was classed as inactive in experiment [1], in [2], in experiment [3], in [4], in experiment [6] and in experiment [7]. Besides, the molecule was classed as inactive in experiment [8], in experiment [10], in [11], in [12], in experiment [13] and in experiment [15]. Besides, the result in experiment [16], in experiment [17], in experiment [18] and in [20] was inactive. The AC50 in [5] is 1.77 µM (active).

For orientation: AC50 means the concentration giving half of the maximal activity seen.
